Measurements taken from PubChem BioAssay (NCATS).
Records with an inconclusive call do not appear. Activity calls are given as the source filed them. Calls come from the whole dose curve; as a rule, active = well fitted curve in the direction sought with a large enough effect; inconclusive = small, poorly fitted or top-dose-only effect, or another doubt; inactive = no such curve, though single readings can be large; an effect the other way counts as inactive or inconclusive.

Tests used:
[1] = biological target: Rap guanine nucleotide exchange factor 3 (Homo sapiens) (UniProt O95398); experiment: Confirmatory qHTS for antagonist of cAMP-regulated guanine nucleotide exchange factor 3 (EPAC1) (AID 1645880); conditions: EPAC1 Rap1B-BODIPY-GDP exchange, fluorescence; activity, negative = inhibition: at 115 µM (top of the series); note: nearly all actives have a fitted effect of over 55% in size; note: potency is the fitted concentration of half-maximal effect;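 for activity, negative = inhibition: plate controls were DMSO only for no effect and full effect of the ATA control for full effect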
Outline: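 Released BODIPY-GDP fluoresces less than Rap1-bound BODIPY-GDP; the signal is followed at 480/540 nm at 5-min intervals over 30 min, after 5 min at room temperature. Reactions contain 100 nM EPAC1, 250 nM RAP1B-BODIPY-GDP and 50 uM GDP; results are normalized to ATA and DMSO.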

[2] = biological target: Rap guanine nucleotide exchange factor 3 (Homo sapiens) (UniProt O95398); experiment: Confirmatory qHTS for agonist of cAMP-regulated guanine nucleotide exchange factor 3 (EPAC1) (AID 1645881); note: nearly all actives have a fitted effect of over 75% in size; note: potency is the fitted concentration of half-maximal effect;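 for activation: EPAC1 catalysed release of BODIPY-GDP from Rap1B seen as fluorescence loss; 100% = effect of cAMP agonist control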
[3] = biological target: Rap guanine nucleotide exchange factor 4 (Homo sapiens) (UniProt Q8WZA2); experiment: Confirmatory qHTS for agonist of cAMP-regulated guanine nucleotide exchange factor 4 (EPAC2) (AID 1645884);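 note: nucleotide exchange releases bodipy-GDP from Rap1 and this lowers its fluorescence; nearly all actives have a fitted effect of over 65% in size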; note: potency is the fitted concentration of half-maximal effect; for activation: % is set by controls: 0 for no effect and ±100 for the full control effect
[4] = biological target: Rap guanine nucleotide exchange factor 4 (Homo sapiens) (UniProt Q8WZA2); experiment: Confirmatory qHTS for antagonist of cAMP-regulated guanine nucleotide exchange factor 4 (EPAC2) (AID 1645885); note: nearly all actives have a fitted effect of over 25% in size; note: potency is the fitted concentration of half-maximal effect; for activity change, negative = inhibition: % is set by controls: 0 for no effect and ±100 for the full control effect
[5] = biological target: Rap guanine nucleotide exchange factor 3 (Homo sapiens) (UniProt O95398); experiment: Counterscreen qHTS for antagonist of cAMP-regulated guanine nucleotide exchange factor 3 (EPAC1) (AID 1645888); note: % of control where 0% means no effect
Outline: (§1)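 Rap1B-BODIPY-GDP 250 nM + GDP 50 uM; cpds 7-pt, final 9.74 nM–152 uM (activator mode) or from 7.32 nM upwards (inhibitor mode); RT; FI 480/540 nm at 5 and 30 min, then ± cAMP, reread.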

[6] = biological target: Rap guanine nucleotide exchange factor 3 (Homo sapiens) (UniProt O95398); experiment: Counterscreen qHTS for agonist of cAMP-regulated guanine nucleotide exchange factor 3 (EPAC1) (AID 1645889); note: nearly all actives have a fitted effect of over 40% in size; note: potency is the fitted concentration of half-maximal effect; for activation: % of control where 0% means no effect
Outline: as §1

Rap guanine nucleotide exchange factor 3 (Homo sapiens), sequence (O95398 whole entry, looked up): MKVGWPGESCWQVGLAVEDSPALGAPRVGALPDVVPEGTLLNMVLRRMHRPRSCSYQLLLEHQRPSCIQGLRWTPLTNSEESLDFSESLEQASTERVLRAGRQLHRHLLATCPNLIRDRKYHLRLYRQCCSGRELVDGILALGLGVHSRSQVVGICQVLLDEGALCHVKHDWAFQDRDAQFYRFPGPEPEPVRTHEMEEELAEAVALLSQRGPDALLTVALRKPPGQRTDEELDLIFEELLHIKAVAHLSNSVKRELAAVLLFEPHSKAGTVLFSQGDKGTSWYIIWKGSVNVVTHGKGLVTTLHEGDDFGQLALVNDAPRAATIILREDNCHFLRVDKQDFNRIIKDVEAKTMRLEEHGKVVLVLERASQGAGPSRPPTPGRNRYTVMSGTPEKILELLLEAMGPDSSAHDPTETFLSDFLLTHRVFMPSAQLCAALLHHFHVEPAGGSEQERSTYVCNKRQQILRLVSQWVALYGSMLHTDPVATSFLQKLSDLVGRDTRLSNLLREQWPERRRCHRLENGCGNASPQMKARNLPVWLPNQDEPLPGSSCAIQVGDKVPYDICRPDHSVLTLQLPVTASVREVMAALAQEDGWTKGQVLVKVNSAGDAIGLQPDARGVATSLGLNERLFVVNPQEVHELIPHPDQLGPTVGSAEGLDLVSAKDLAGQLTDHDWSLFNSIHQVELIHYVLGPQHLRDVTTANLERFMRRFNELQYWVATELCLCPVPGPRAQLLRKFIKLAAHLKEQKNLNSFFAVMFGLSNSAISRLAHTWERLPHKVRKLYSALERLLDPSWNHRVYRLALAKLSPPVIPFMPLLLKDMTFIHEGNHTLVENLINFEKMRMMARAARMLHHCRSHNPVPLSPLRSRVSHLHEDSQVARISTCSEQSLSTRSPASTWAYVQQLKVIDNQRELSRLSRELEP
Rap guanine nucleotide exchange factor 4 (Homo sapiens), sequence (Q8WZA2 whole entry, looked up): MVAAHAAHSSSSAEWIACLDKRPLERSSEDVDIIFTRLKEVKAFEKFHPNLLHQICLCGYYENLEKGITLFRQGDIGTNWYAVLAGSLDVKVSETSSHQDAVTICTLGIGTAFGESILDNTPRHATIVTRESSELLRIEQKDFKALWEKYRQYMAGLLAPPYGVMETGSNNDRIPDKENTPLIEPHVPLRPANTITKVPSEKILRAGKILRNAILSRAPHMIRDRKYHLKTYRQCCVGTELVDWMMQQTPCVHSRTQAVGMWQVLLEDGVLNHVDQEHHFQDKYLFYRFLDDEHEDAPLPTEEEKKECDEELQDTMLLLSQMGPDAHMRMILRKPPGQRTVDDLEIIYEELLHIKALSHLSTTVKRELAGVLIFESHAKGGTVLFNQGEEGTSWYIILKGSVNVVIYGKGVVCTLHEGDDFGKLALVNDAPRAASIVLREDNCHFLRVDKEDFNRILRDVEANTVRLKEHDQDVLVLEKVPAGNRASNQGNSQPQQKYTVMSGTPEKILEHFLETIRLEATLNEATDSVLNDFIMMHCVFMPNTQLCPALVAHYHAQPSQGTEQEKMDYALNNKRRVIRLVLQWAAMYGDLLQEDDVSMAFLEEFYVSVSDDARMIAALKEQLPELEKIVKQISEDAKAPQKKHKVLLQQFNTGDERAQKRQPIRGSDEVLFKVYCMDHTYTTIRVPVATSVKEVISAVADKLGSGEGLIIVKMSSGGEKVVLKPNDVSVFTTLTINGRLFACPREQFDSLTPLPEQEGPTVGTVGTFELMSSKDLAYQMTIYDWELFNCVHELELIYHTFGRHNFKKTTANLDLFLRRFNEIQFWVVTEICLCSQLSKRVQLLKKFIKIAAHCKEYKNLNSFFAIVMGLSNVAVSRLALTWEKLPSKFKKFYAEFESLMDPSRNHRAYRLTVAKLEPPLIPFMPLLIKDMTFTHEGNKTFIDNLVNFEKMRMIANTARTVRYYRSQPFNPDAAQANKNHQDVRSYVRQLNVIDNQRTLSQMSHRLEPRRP

Cc1ccc(C(=O)N2CCN(c3ccccc3)CC2)cc1S(=O)(=O)N1CCOCC1
inactive: Potency [1] | Potency [2] | Potency [3] | Potency [4] | Potency [5] | Potency [6]

N#Cc1c(-c2cccs2)nc(SCc2ccc(Cl)cc2)[nH]c1=O
inactive: Potency [2] | Potency [3] | Potency [4] | Potency [5] | Potency [6]
active: Potency [1] 42.6 µM

CSc1ccccc1C(=O)Nc1ccc(C)cc1C
inactive: Potency [1] | Potency [2] | activation [3] -2.17% [at 17.1 µM, percent relative to cAMP agonist control] | Potency [4] | activity change, negative = inhibition [5] -16.8% [at 30.8 µM] | activation [6] -3.4% [at 30.8 µM]

Cc1cc(C)c2cccc(N)c2n1
inactive: Potency [1] | Potency [2] | activation [3] 3.77% [at 17.1 µM, percent relative to cAMP agonist control] | Potency [4] | activity change, negative = inhibition [5] 8.48% [at 30.8 µM]

Cc1ccc(S(=O)(=O)N2CC(C(=O)O)=CC[C@H]2c2ccc(Cl)cc2)cc1
inactive: Potency [1] | Potency [2] | Potency [3] | Potency [4] | Potency [5] | Potency [6]

COc1ccc(-c2ccc(C(=O)NCCN3CCOCC3)c3occc23)c(C)c1
inactive: Potency [1] | Potency [2] | Potency [3] | Potency [4] | Potency [5]

CCOc1cnc(-c2c(-c3c(Cl)cccc3Cl)noc2C)o1
inactive: Potency [1] | Potency [2] | activation [3] 1.16% [at 17.1 µM, percent relative to cAMP agonist control] | Potency [4] | activity change, negative = inhibition [5] -6.2% [at 30.8 µM] | activation [6] 12% [at 30.8 µM]

COC(=O)c1cc2sc(C)cc2n1Cc1ccc(F)cc1Cl
inactive: Potency [1] | Potency [2] | Potency [3] | Potency [4] | Potency [5] | Potency [6]

Cc1oc2cc([N+](=O)[O-])c(O)c([N+](=O)[O-])c2c1C(=O)c1ccc(Br)cc1
active: Potency [1] 75.7 µM
inactive: Potency [2] | Potency [3]

COc1ccc(C2CC(=O)Oc3cc(C)cc(C)c32)cc1 (stereo not given)
inactive: Potency [1] | Potency [2]

COc1ccc(-c2cc3c(c4c2ccn4C)C2CCC3O2)cc1OC (stereo not given)
inactive: Potency [1] | Potency [2] | activation [3] 6.95% [at 17.1 µM, percent relative to cAMP agonist control] | Potency [4] | activity change, negative = inhibition [5] 9.79% [at 30.8 µM] | activation [6] 10.3% [at 30.8 µM]

O=C(COc1ccccc1/C=C\c1[nH]c(=O)[nH]c(=O)c1[N+](=O)[O-])Nc1ccccc1
active: Potency [1] 10 µM
inactive: Potency [2] | activation [3] 2.16% [at 17.1 µM, percent relative to cAMP agonist control] | Potency [4] | activity change, negative = inhibition [5] 2.03% [at 30.8 µM]

CCN(c1ccccc1)S(=O)(=O)c1ccc(C(=O)Nc2ccncc2)cc1
inactive: Potency [1] | Potency [2] | activation [3] -2.02% [at 17.1 µM, percent relative to cAMP agonist control] | Potency [4] | activity change, negative = inhibition [5] -7.46% [at 30.8 µM] | activation [6] 15% [at 30.8 µM]

CCc1cc2c(=O)c(-c3nc4ccccc4n3C)coc2c(CN2CCCCC2C)c1O (stereo not given)
inactive: Potency [1] | Potency [2] | Potency [3] | Potency [4] | Potency [5] | Potency [6]

c1ccc(Oc2nc(-c3cccnc3)nc3ccccc23)cc1
inactive: Potency [1]

O=S(=O)(O)c1ccc(N=NNc2ccc(Br)cc2)cc1
active: Potency [4] 26.9 µM
inactive: Potency [1] | Potency [2] | Potency [3]

O=C(O)c1ccc(/C=N/NC(=O)c2ccc(CN3c4cccc5cccc(c45)S3(=O)=O)cc2)cc1
inactive: Potency [2] | activation [3] -4.21% [at 17.1 µM, percent relative to cAMP agonist control] | Potency [4] | activity change, negative = inhibition [5] 3.17% [at 30.8 µM] | activation [6] 13.7% [at 30.8 µM]
active: Potency [1] 44.7 µM

COc1ccc(OCC(=O)OCCNC(=O)c2cccnc2)cc1
inactive: Potency [1] | Potency [2] | activation [3] -1.04% [at 17.1 µM, percent relative to cAMP agonist control] | Potency [4] | activity change, negative = inhibition [5] -8.99% [at 30.8 µM] | activation [6] 0.499% [at 30.8 µM]

C/C(CC(=O)Nc1ccc(Cl)c(C(F)(F)F)c1)=N\NC(=O)c1cnccn1
inactive: Potency [1] | Potency [2] | Potency [3] | Potency [4] | Potency [5] | Potency [6]

Cc1c2cn[nH]c(=O)c2c(C)n1-c1ccccc1
inactive: Potency [1] | Potency [2] | Potency [3] | Potency [4] | Potency [5] | Potency [6]

CCOC(=O)COc1ccc(Br)cc1/C=C/c1[nH]c(=O)[nH]c(=O)c1[N+](=O)[O-]
inactive: Potency [2] | Potency [3] | Potency [4] | Potency [5]
active: Potency [1] 7.57 µM

CN1/C(=C\C=C2/SC(=S)N(CC(=O)O)C2=O)C(C)(C)c2ccccc21
inactive: Potency [1] | Potency [4] | activity change, negative = inhibition [5] 286% [at 30.8 µM]
active: Potency [2] 44.7 µM | Potency [3] 7.94 µM | Potency [6] 10 µM

O=C1C(=Cc2ccco2)CCC1=Cc1ccco1
inactive: Potency [1] | Potency [2] | Potency [3] | Potency [5] | Potency [6]
active: Potency [4] 60.1 µM

CC1(C(=O)NS(=O)(=O)c2ccc3c(c2)CCO3)CCN1C(=O)C1(c2ccc(Cl)cc2)CCC1 (stereo not given)
active: Potency [1] 39.8 µM
inactive: Potency [2] | activation [3] 1.36% [at 17.1 µM, percent relative to cAMP agonist control] | Potency [4] | activity change, negative = inhibition [5] -29.8% [at 30.8 µM] | activation [6] 34% [at 30.8 µM]

COc1cc(C(C)=O)ccc1COc1ccc(C(=O)O)cc1OC
inactive: Potency [1] | Potency [2] | activation [3] 7.71% [at 17.1 µM, percent relative to cAMP agonist control] | Potency [4] | activity change, negative = inhibition [5] -10.4% [at 30.8 µM] | activation [6] -0.313% [at 30.8 µM]

COc1ccccc1NC(=O)CSc1nc2sc(C)c(C)c2c(=O)n1C
inactive: Potency [1] | Potency [2] | activation [3] 1.44% [at 17.1 µM, percent relative to cAMP agonist control] | Potency [4] | activity change, negative = inhibition [5] -1.48% [at 30.8 µM] | activation [6] 15.6% [at 30.8 µM]

O=C(O)CN1C(=O)/C(=C\c2cc(Br)ccc2OCc2ccc(Cl)cc2)SC1=S
active: Potency [1] 30.1 µM | Potency [4] 47.8 µM
inactive: Potency [2] | Potency [3] | Potency [5]

CC(=O)Nc1cc(C(=O)NCc2ccco2)ccc1Sc1ccc(C)cc1
inactive: Potency [1] | Potency [2] | activation [3] 3.77% [at 17.1 µM, percent relative to cAMP agonist control] | Potency [4] | activity change, negative = inhibition [5] -18.4% [at 30.8 µM] | activation [6] 6.12% [at 30.8 µM]

CCOc1ccc(/C=C2\SC(=S)NC2=O)cc1OC
inactive: Potency [2] | Potency [3] | Potency [4] | Potency [5] | Potency [6]
active: Potency [1] 15.1 µM

N#Cc1c(N2CCCCC2)nc(N)c2c(N)nc(SCC(=O)O)cc12
active: Potency [1] 31.6 µM
inactive: Potency [2] | activation [3] 13.6% [at 17.1 µM, percent relative to cAMP agonist control] | Potency [4] | activity change, negative = inhibition [5] 35.9% [at 30.8 µM]

Cc1noc(C)c1S(=O)(=O)Nc1ccc2c(c1)C(=O)N([C@@H](C)CO)C[C@@H](C)[C@@H](CN(C)CC1CCCCC1)OCCCC[C@@H](C)O2
inactive: Potency [1] | Potency [2] | Potency [3] | Potency [4] | Potency [5] | Potency [6]

COc1ccc(C2CC(c3cccs3)=NN2C(=O)c2ccco2)cc1OC (stereo not given)
inactive: Potency [1] | Potency [2] | activation [3] 4.11% [at 17.1 µM, percent relative to cAMP agonist control] | Potency [4] | activity change, negative = inhibition [5] -16.2% [at 30.8 µM] | activation [6] 31.8% [at 30.8 µM]

CNC(=O)COC(=O)c1cc(-c2ccco2)nc2ccccc12
active: Potency [1] 23.9 µM | Potency [6] 50.1 µM
inactive: Potency [2] | Potency [3] | Potency [4] | Potency [5]

COc1cccc(-c2nc(SCC(=O)Nc3nc(-c4ccccc4)c(C)s3)[nH]c(=O)c2C#N)c1
active: Potency [1] 75.7 µM
inactive: Potency [2] | Potency [3] | Potency [4] | Potency [5] | Potency [6]

CCOC(=O)c1cc(-c2nnc(SCC(=O)Nc3ccc(F)cc3)o2)c(C)nc1C
inactive: Potency [1] | Potency [2] | Potency [3] | Potency [4] | Potency [5] | Potency [6]

COc1ccc(C(C(=O)NC(C)(C)C)n2c(=O)c(-c3cc4ccccc4[nH]3)nc3ccccc32)cc1 (stereo not given)
inactive: Potency [1] | Potency [2] | Potency [3]

COc1ccccc1N1CCN(S(=O)(=O)c2ccc3c(c2)NC(=O)C(C)C(=O)N3)CC1 (stereo not given)
inactive: Potency [1] | Potency [2] | Potency [3] | Potency [4] | Potency [5] | Potency [6]

O=C(C1CCN(S(=O)(=O)N2CCOCC2)CC1)N1CCN(c2ccccc2)CC1
inactive: Potency [1] | Potency [2] | Potency [3] | Potency [4] | Potency [5] | Potency [6]

O=c1c2cc([N+](=O)[O-])cc([N+](=O)[O-])c2[nH]n1-c1ccccc1
active: Potency [1] 35.5 µM
inactive: Potency [2] | activation [3] 3.37% [at 17.1 µM, percent relative to cAMP agonist control] | Potency [4] | activity change, negative = inhibition [5] -31.5% [at 30.8 µM] | activation [6] 10.6% [at 30.8 µM]

CC1=C(CO)C(=O)OC([C@@H](C)C2CC[C@H]3C4C[C@H]5O[C@]56[C@@H](O)C=CC(=O)[C@]6(C)C4CC[C@]23C)C1 (stereo not given in full)
active: Potency [1] 84.9 µM
inactive: Potency [2] | Potency [3] | Potency [4] | Potency [5] | Potency [6]

COc1cccc(C(=O)NC(=S)N2c3ccccc3CC2C)c1OC (stereo not given)
inactive: Potency [1] | Potency [2] | activation [3] 5.75% [at 17.1 µM, percent relative to cAMP agonist control] | Potency [4] | activity change, negative = inhibition [5] -1.25% [at 30.8 µM] | activation [6] 14.2% [at 30.8 µM]

CC1CCCN(C(=O)c2cccc(S(=O)(=O)Nc3cc(C(F)(F)F)ccc3Cl)c2)C1 (stereo not given)
inactive: Potency [2] | Potency [3] | Potency [5] | Potency [6]
active: Potency [1] 21.3 µM | Potency [4] 26.9 µM

COC(=O)COc1ccc(C(c2c(C)[nH][nH]c2=O)c2c(C)[nH][nH]c2=O)cc1
inactive: Potency [1] | Potency [2] | Potency [3] | Potency [4] | Potency [5] | Potency [6]
